GALK inhibitor = qHTS Assay for Inhibitors of Human Galactokinase (GALK); P51570; Purified GALK, Kinase-Glo residual ATP luminescence; Potency, µM (series often up to 57.5 µM), without a hit: at the highest dose activity change, negative = inhibition, actives largely listed as inhibitors; actives 0.007% (n = 270,000); AID 1868, 2009
Target sequence (P51570 whole entry, looked up): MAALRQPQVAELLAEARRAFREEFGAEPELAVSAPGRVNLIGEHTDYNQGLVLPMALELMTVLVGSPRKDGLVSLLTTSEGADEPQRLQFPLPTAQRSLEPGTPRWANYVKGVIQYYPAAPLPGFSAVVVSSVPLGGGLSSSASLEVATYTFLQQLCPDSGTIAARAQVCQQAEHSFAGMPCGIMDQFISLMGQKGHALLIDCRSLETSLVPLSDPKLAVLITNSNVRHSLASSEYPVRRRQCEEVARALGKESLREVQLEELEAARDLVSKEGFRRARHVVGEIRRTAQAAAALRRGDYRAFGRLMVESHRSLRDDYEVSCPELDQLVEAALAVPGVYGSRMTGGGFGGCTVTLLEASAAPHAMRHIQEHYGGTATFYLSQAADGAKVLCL
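Human GALK (5 nM) with 35 uM ATP and 100 uM galactose in 20 mM HEPES pH 8.0, 5 mM MgCl2, 60 mM NaCl, 1 mM DTT, 0.01% BSA. After 1 h at room temperature, leftover ATP was read by Kinase-Glo Plus luminescence.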
TrxR1 substrate = qHTS Assay for Substrates of Mammalian Selenoprotein Thioredoxin Reductase 1 (TrxR1): qHTS; Thioredoxin reductase 1, cytoplasmic (Rattus norvegicus), O89049; Potency, µM (series often up to 114 µM), for inactives: top-dose activity change, negative = substrate turnover; actives 0.01% (n = 390,000); AID 588456, 2011; purified TrxR1 substrate turnover, NADPH consumption readout; further: nearly all actives have a fitted effect of over 50% in size
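Rat TrxR1, dispensed at 90 nM, was prereduced with 400 uM NADPH (final) for 5 min at ~22 deg C, then incubated with compound 15 min before 400 uM selenite. A first-read NADPH fluorescence drop versus no-compound background flagged substrates.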
NPSR antagonist = qHTS Assay for Antagonists of the Neuropeptide S Receptor: cAMP Signal Transduction | CHO-NPSR cells, cAMP TR-FRET, antagonist mode | Potency, µM (top dose mostly 38.3 µM), inactives show top-dose activity change, negative = inhibition, actives largely listed as inhibitors | actives 1% (n = 220,000); further: nearly all actives have a fitted effect of over 50% in size
Target sequence (Q6W5P4 whole entry, looked up): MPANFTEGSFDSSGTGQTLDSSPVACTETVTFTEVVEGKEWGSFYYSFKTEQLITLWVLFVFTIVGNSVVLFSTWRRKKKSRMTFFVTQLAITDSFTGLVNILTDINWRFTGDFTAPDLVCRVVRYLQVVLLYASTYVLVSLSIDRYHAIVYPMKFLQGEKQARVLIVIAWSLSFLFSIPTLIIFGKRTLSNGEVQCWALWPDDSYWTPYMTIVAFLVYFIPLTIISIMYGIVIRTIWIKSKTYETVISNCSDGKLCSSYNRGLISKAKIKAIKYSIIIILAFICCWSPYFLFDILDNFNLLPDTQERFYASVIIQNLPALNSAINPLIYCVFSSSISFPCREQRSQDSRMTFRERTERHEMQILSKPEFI
rTrxR1 inhibitor = qHTS Assay for Inhibitors of Mammalian Selenoprotein Thioredoxin Reductase 1 (TrxR1): qHTS; Thioredoxin reductase 1, cytoplasmic (Rattus norvegicus), O89049; recombinant rTrxR1, NADPH fluorescence consumption, selenite substrate; Potency, µM (highest dose often 114 µM), without a hit: top-dose activity change, negative = inhibition, most hits filed as inhibitors; actives 1% (n = 390,000); AID 588453, 2011; further: nearly all actives have a fitted effect of over 65% in size
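Rat TrxR1 (90 nM in the dispensed reagent) was pre-reduced with 400 uM NADPH for 5 min at room temperature, then incubated with compound for 15 min. After 400 uM selenite was added, NADPH fluorescence (Ex 340/Em 450 nm) was followed for 8 min.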
Numbers without * were called inactive; ? = inconclusive; · = no result shown; ! = not confirmed by another sample; [ ] = dose if it differs, or a comment. Hits are enriched below; roughly 1.2% of the tested compounds scored in any of these assays. The call rests on the fitted dose curve; in most records, active means well fitted curve in the direction sought with a large enough effect; inconclusive means small, poorly fitted or top-dose-only effect, or another doubt; inactive means no such curve, though single readings can be large; an effect the other way counts as inactive or inconclusive. On the % scale 0 is the no-effect control and ±100 the full control effect; potency means the concentration at half of the fitted maximal effect.

SMILES	GALK inhibitor	TrxR1 substrate	NPSR antagonist	rTrxR1 inhibitor
CCN(CC)c1ccc(C2Nc3cccc4cccc(c34)N2)cc1	6.1%	0.2%	·	1.5%
Cc1sc2ncn(CC(=O)N3CCN(c4ccc(Cl)cc4)CC3)c(=O)c2c1S(=O)(=O)N1CCN(c2ncccn2)CC1	·	-6.0%[2.29 µM]	·	8.3%[2.29 µM]
CCOc1ccc(CC(=O)C2C(=O)CC(C)(C)CC2=O)cc1OCC	-1.6%	-4.6%	-0.4%[46.1 µM]	35.5µM*
CCOC(=O)/C(=C\c1ccc(Cl)cc1)c1nc2sc(C)c(C)c2c(=O)[nH]1	0.2%	-3.2%	7.94µM*	?
CCOCCc1nn2c(=O)cc(COC(=O)c3cccc(C)c3)nc2s1	·	2.4%[57.1 µM]	·	5.2%[57.1 µM]
COc1ccc(Cn2c(C)nc3c(c2=O)c2nc4ccccc4nc2n3Cc2ccco2)cc1	·	0.8%	·	-12.9%
CCN(CC)/[N+]([O-])=N/Oc1ccc([N+](=O)[O-])cc1[N+](=O)[O-]	·	-10.9%	·	14.1µM*
COC(=O)CSc1nc2nc(-c3cccs3)cc(C(F)(F)F)c2c(=O)[nH]1	-0.6%	150.4%	·	63.3%
Oc1c(C(Nc2ccccn2)c2cccnc2)cc(Cl)c2cccnc12 (stereo unspecified)	3.0%	-7.5%	3.0%	12.6µM*
Oc1ccc(CN2CCCc3ccccc32)c2cccnc12	1.1%	9.7%	1.3%[46.1 µM]	1.26µM*
Cc1cc2c(C)cc(=O)[nH]c2cc1NC(=O)CCl	4.4%	1.5%	40.7%	20µM*
CCSc1cnn(-c2ccccc2)c(=O)c1Cl	·	7.1%[57.1 µM]	·	2.7%[57.1 µM]
O=C(/C=C/c1ccco1)NCC(=O)N/N=C/c1ccccc1[N+](=O)[O-]	-1.2%	-4.4%	2.8%	44.7µM*
C/C(=N\Nc1nc2c(s1)CCCC2)c1ccccc1	-5.2%	-6.3%	-19.5%[46.1 µM]	50.1µM*
CC(=O)Nc1ccc(/C=C/c2ccccn2)cc1	·	-14.7%	·	?
O=C(Cc1ccc(OCC2CCCCC2)cc1)NO	·	-1.9%	·	-3.3%
Cc1cc(N)cc(C)c1-c1c(Br)cc(N)cc1Br	·	-6.9%	·	-5.3%
CCN(CC)C(NC(=O)Cc1ccccc1)C(Cl)(Cl)Cl (stereo unspecified)	-3.2%	11.5%	-9.2%[46.1 µM]	7.94µM*
Cc1ccc(N2C(=O)CC(Sc3ccccc3C(=O)O)C2=O)cc1C (stereo unspecified)	-0.2%	8.8%	10.2%	-63.7%
Cc1noc(C)c1S(=O)(=O)Nc1ccc(C(=O)Nc2ccc(C(C)C)cc2)cc1	·	-9.1%	·	-6.8%
O=c1[nH]cnc2c1cnn2Cc1ccccc1Cl	·	3.3%	·	24.8%
O=C(CCl)Nc1cccc(-c2cnc3ccccc3n2)c1	-4.5%	-0.6%	-24.1%[46.1 µM]	20µM*
O=C1CCCC(O)=C1C(C#Cc1ccccc1)C1=C(O)CCCC1=O	1.4%	-15.1%	-16.9%[46.1 µM]	10µM*
Fc1ccc(C2Nc3cccc4cccc(c34)N2)cc1	0.3%	-2.4%	·	25.1µM*
COc1cc2nc(N3CCCCC3)nc(NC3CCN(C)CC3)c2cc1OC	·	96.5%	·	?
SMILES	GALK inhibitor	TrxR1 substrate	NPSR antagonist	rTrxR1 inhibitor
CCc1ccc(C(=O)Cn2ncc(Cl)c(Cl)c2=O)cc1	-0.9%	5.8%	?	-30.2%
CCc1cc2cc3c(cc2nc1SCC(=O)Nc1nccs1)OCO3	1.4%	7.4%	10µM*	11.8%
CCCS(=O)(=O)c1c(S(=O)(=O)CCC)c2c(N)cccn2c1C(=O)OC	5.3%	-4.0%	-10.3%	7.94µM*
O=C(NC(=S)Nc1cccc2cc(O)ccc12)c1ccco1	-7.0%	-10.8%	·	79.4µM*
Cc1cccc(/C=C(\c2nc3ccccc3[nH]2)S(=O)(=O)c2ccccc2)c1	-2.5%	-3.8%	7.94µM*	-65.1%
CCOC(=O)C1CCN(Cc2ccccc2C(F)(F)F)CC1	11.9%	0.9%	-21.4%[46.1 µM]	1.3%
Cc1nc(SCC(=O)N(C)Cc2ccco2)c2c(C)c(C)sc2n1	2.0%	-7.2%	-6.2%[46.1 µM]	22.4µM*
Cc1ccccc1NC(=O)CSc1ccc(-c2ccco2)nn1	-0.1%	-2.5%	14.9%	?
O=[N+]([O-])c1ccccc1/C=N\Nc1nccs1	-0.8%	3.6%[57.1 µM]	·	5.1%[57.1 µM]
CCOC(=O)c1c(NC(=O)CSc2cn(CCNC(=O)c3c(F)cccc3F)c3ccccc23)sc2c1CCCC2	·	0.8%	·	16.9%
CCN1C(=O)/C(=C\C(=O)c2cccs2)c2cc(Br)ccc21	-2.1%	-4.6%	-28.2%	17.8µM*
Oc1c(C(Nc2ccccn2)c2ccccc2)ccc2cccnc12 (stereo unspecified)	·	-4.2%	·	50.1µM*
CC(=O)OCC(NC(=O)C(COCc1ccccc1)NC(=O)OC(C)(C)C)C1OC(n2cc(F)c(=O)[nH]c2=O)C(OC(C)=O)C1OC(C)=O (stereo unspecified)	·	0.7%	·	18.3%[57.1 µM]
CCCCN1C(=O)CC(Sc2ccccc2C(=O)O)C1=O (stereo unspecified)	-4.1%	-2.8%	-4.5%[46.1 µM]	15.8µM*
COc1ccccc1C(C)NCC(=O)c1c(C)[nH]c2ccccc12 (stereo unspecified)	·	-3.1%	·	20µM*
CCCc1sc(N/N=C/c2ccccn2)nc1-c1ccc(F)cc1	2.3%	-2.2%	10µM*	4.2%
CC(=O)OCON[N+]([O-])=NC(C)C	·	3.5%	·	15.8µM*!
CC(=O)N1CCC2(CC1)C(C#N)=C(N)OC1=C2C(=O)CC(C)(C)C1	-1.2%	0.8%	-6.3%[46.1 µM]	-4.7%
COC(=O)c1cc(NC(=O)c2nn(C)c3c2COc2ccccc2-3)cc(C(=O)OC)c1	·	2.1%	·	6.4%
CCOC(=O)c1oc2ccccc2c1NC(=O)CCl	2.5%	-10.0%	?	22.4µM*
COc1ccc(-c2onc(C)c2C)cc1S(=O)(=O)N(C)Cc1ccccc1	·	-3.5%[57.1 µM]	·	14.3%[57.1 µM]
CCCc1ccc(Oc2c(-c3ccc(O)c(C)c3O)n[nH]c2C)cc1	-4.6%	-7.5%	?	37.8%[57.1 µM]
[O-][n+]1c2ccccc2cc2ccccc21	·	185.2%	·	15.7%
COc1ccccc1CN1CC(C(=O)NCc2cc(F)ccc2C)CCC1=O (stereo unspecified)	·	3.4%	·	14.6%
COc1ccc(-c2[nH]nc3c2C(c2ccc(OC(=O)N4CCOCC4)cc2)C(C#N)=C(N)O3)cc1 (stereo unspecified)	-3.2%	3.8%	12.6µM*	-12.4%
O=C(O)CCN1CC2([N+](=O)[O-])C=CC(=O)C([N+](=O)[O-])(C1)C2CC(=O)c1ccccc1 (stereo unspecified)	0.0%	-10.6%	17.5%	14.1µM*

Bioassay records from PubChem BioAssay.
